Source: PubChem (Broad Institute)
This excerpt belongs to a sample that is enriched for hits.
PRC2 inh – blocks human EZH2/PRC2 H3K27 methylation; inhibition, % at 12.5 µM; DELFIA TRF, 1 h; 0.35% of 57,000 active;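 active = mean inhibition of replicates at least 50% and every single replicate also reaching 50%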;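 also: dimethyl H3K27 on biotinylated H3 21-44 peptide detected by antibody; plate controls were median neutral control wells for no effect and median positive control wells for full effect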
Target sequence (Q15910 whole entry, looked up): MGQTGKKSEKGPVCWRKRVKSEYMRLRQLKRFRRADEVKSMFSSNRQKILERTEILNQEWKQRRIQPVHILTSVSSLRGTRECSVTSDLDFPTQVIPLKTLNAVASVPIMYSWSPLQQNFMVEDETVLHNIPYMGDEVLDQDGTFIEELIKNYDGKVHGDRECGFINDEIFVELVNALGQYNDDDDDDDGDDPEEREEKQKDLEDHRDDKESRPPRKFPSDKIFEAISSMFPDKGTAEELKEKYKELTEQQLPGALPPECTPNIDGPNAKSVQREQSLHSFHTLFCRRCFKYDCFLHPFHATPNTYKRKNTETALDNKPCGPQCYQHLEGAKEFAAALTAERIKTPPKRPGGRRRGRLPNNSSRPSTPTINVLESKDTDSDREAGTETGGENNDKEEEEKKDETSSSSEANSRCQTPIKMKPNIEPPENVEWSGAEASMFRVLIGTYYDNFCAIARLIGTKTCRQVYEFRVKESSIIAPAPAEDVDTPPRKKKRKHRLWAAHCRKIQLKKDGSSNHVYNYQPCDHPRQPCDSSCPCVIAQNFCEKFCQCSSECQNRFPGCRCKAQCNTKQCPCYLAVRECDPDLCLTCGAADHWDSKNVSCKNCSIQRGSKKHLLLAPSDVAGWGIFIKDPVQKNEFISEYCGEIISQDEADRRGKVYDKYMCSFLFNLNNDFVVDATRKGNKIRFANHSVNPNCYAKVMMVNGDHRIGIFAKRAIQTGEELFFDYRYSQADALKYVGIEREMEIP
The depositor's hits bear a star.

How did CCN(CC)c1ccc(/C=N/NC(=O)c2ccc(C(=O)NO)cc2)c(O)c1 do in these assays?
PRC2 inh: -1

Results for CCn1ncc(C2=NOC(C(=O)Nc3ccc(Cl)c(Cl)c3)C2)c1C (centres undefined) ?
PRC2 inh: -1

How did COC(=O)CCCCCCC(=O)N/N=C/c1cccc(Oc2ccccc2)c1 do in these assays?
PRC2 inh: 56*

How did COC(=O)c1cc(NC(=O)CSc2nc(Nc3ccccc3)nc(N3CCOCC3)n2)ccc1Cl do in these assays?
PRC2 inh: 4

Results for Brc1ccc2nc(NCc3ccccn3)nc(-c3ccccc3)c2c1 ?
PRC2 inh: 28

Results for COc1c2ccoc2cc2oc(=O)ccc12 ?
PRC2 inh: 52*

Results for COc1ccc(-c2cc(-c3cccs3)nc(SC(C(=O)O)c3ccccc3)c2C#N)cc1 (centres undefined) ?
PRC2 inh: 72*

What do the screens show for `NCCCc1nc2cc3ccccc3cc2[nH]1`?
PRC2 inh: 0

Results for N#C/C(=C/c1ccc(O)c(O)c1)C(=O)Nc1ccccc1 ?
PRC2 inh: 18

What do the screens show for `CC(C)CC(=O)c1c(O)cc(O)cc1OC1OC(COC(=O)c2cc(O)c(O)c(O)c2)C(O)C(O)C1O` (centres undefined)?
PRC2 inh: 94*

Results for O=S(=O)(NCc1cccnc1)c1ccc(C2CCCCC2)cc1 ?
PRC2 inh: 15

What do the screens show for `O=C(CSc1nc(O)cc(=O)[nH]1)Nc1cc(Cl)cc(Cl)c1`?
PRC2 inh: 2

How did COc1cc(O)c(C(=O)/C=C/c2ccc(OC)c(OC)c2)c(OC)c1 do in these assays?
PRC2 inh: 9

Results for CC(C)=CCC[C@H](C)C/C=N/NC(=O)CCCCCCC(=O)O ?
PRC2 inh: 6

Results for O=C(CC1(O)C(=O)Nc2ccc(I)cc21)c1ccccn1 (centres undefined) ?
PRC2 inh: -19

What do the screens show for `C=CCOC(=O)[C@H]1[C@@H]2C(=O)O[C@@H](c3ccccc3)[C@@H](c3ccccc3)N2[C@@H](c2ccc(OCCOC(=O)[C@@H]3C[C@@H]4C(=O)N[C@@H](CC(C)C)C(=O)N4[C@@H]3c3cccc(OCCO)c3)cc2)[C@]12C(=O)Nc1ccc(I)cc12`?
PRC2 inh: -13

Results for COc1ccc(NC(=O)CSc2nc3ccccc3c(=O)[nH]2)cc1Cl ?
PRC2 inh: -6

What do the screens show for `COc1cc(-c2nc3sc4c(c3c(=O)[nH]2)CCCC4)cc(Br)c1OCC(=O)O`?
PRC2 inh: 15

What do the screens show for `CN(c1ccccc1C(=O)Nc1ccccc1C(=O)N1CCOCC1)S(C)(=O)=O`?
PRC2 inh: 4

How did COc1cc(NC(=O)C(C)N2C(=O)C3CC=C(Cl)CC3C2=O)ccc1[N+](=O)[O-] (centres undefined) do in these assays?
PRC2 inh: 2

What do the screens show for `C[C@H]1O[C@@H](O[C@H]2CC[C@@]3(C)C(CC[C@]4(C)C3CC=C3C5CC(C)(C)CC[C@]5(C(=O)O)CC[C@]34C(=O)O)C2(C)C)[C@H](O)[C@@H](O)[C@H]1O` (some centres undefined)?
PRC2 inh: 3

How did C[C@@H]1O[C@@H](O[C@H]2[C@H](Oc3cc(O)c4c(c3)O[C@H](c3ccc(O)c(O)c3)CC4=O)O[C@H](CO)[C@@H](O)[C@@H]2O)[C@H](O)[C@H](O)[C@H]1O do in these assays?
PRC2 inh: 4

How did C=CCNC(=O)[C@@H]1[C@H]2C(=O)O[C@H](c3ccccc3)[C@H](c3ccccc3)N2[C@H](c2ccccc2OCCO)[C@@]12C(=O)Nc1ccc(C#Cc3ccc(OC)cc3)cc12 do in these assays?
PRC2 inh: -11

How did Cc1ccc(S(=O)(=O)N2CCC[C@H]2CN=[N+]=[N-])cc1 do in these assays?
PRC2 inh: 6

How did O=C1O[C@H](c2ccccc2)[C@H](c2ccccc2)N2[C@H]1[C@@H](C(=O)N1CCCCCCC1)[C@]1(C(=O)Nc3ccc(C#CC4(O)CCCCCC4)cc31)[C@H]2c1ccc(OCCO)cc1 do in these assays?
PRC2 inh: -20

What do the screens show for `COc1ccc([Si](C)(C)[C@H]2[C@H](CCn3cc([C@H](O)c4ccccc4)nn3)O[C@@]3(C(=O)N(C)c4c(Br)cc(C)cc43)[C@@H]2C)cc1`?
PRC2 inh: 17

How did COc1cc(OC)cc(-c2nnc(SCC(=O)Nc3sc4c(c3C#N)CCCC4)o2)c1 do in these assays?
PRC2 inh: 68*

What do the screens show for `O=[N+]([O-])c1cccc(S(=O)(=O)NCCOc2cccc3cccnc23)c1`?
PRC2 inh: -5

What do the screens show for `CCn1c(SCC(=O)Nc2ccc(F)c(Cl)c2)nnc1-c1cccc(C)c1`?
PRC2 inh: 1

How did N#Cc1c(-c2ccccc2)nc(SCC(=O)Nc2ccc(Oc3ccccc3)cc2)[nH]c1=O do in these assays?
PRC2 inh: 87*

What do the screens show for `C[C@H](CO)N1C[C@H](C)[C@@H](CN(C)Cc2ccccc2)Oc2ccc(NS(=O)(=O)c3cccs3)cc2C1=O`?
PRC2 inh: 8

How did NC(=O)CSc1nc2ccccc2n1Cc1ccccc1F do in these assays?
PRC2 inh: 1

How did COC(=O)[C@H](Cc1ccc(N=[N+]=[N-])cc1)N1CC(/C=C/[C@@H](O)Cc2ccccc2)=C[C@@H](C2CC2)O1 do in these assays?
PRC2 inh: 0

What do the screens show for `COC(=O)c1ccc(COc2ccc3c(C)cc(=O)oc3c2)o1`?
PRC2 inh: 7

Results for CC1CC[C@]2(C(=O)OC3OC(COC4OC(CO)C(O)C(O)C4O)C(O)C(O)C3O)CC[C@]3(C(=O)O)C(=CCC4[C@@]5(C)CC[C@H](OC6OC(C)C(O)C(O)C6O)C(C)(C)C5CC[C@]43C)C2C1C (some centres undefined) ?
PRC2 inh: 71*

How did CC(=O)CCC1C2C(O)C(C(C)C)C(OC(=O)/C=C/c3ccccc3)CC12C (centres undefined) do in these assays?
PRC2 inh: -26

What do the screens show for `O=C(Cn1cnc2scc(-c3cccc([N+](=O)[O-])c3)c2c1=O)Nc1ccc(Cl)cc1`?
PRC2 inh: 5

What do the screens show for `O=C(NO)c1ccc(C(=O)N/N=C/c2cccc(O)c2O)cc1`?
PRC2 inh: 76*

How did Cc1cc2ncn(CC(O)COc3ccc(N)cc3)c2cc1C (centres undefined) do in these assays?
PRC2 inh: -1

Results for COC(=O)CCCCCCC(=O)N/N=C/c1ccccc1C ?
PRC2 inh: 36

What do the screens show for `CCn1c(SCC(=O)Nc2c(C)cc(C)cc2C)nnc1-c1ccc(Br)cc1`?
PRC2 inh: 1

What do the screens show for `N#Cc1c(C(F)(F)F)cc(-c2cccs2)nc1SCC(O)CN1CCSCC1` (centres undefined)?
PRC2 inh: -18

Results for NCCCCCCNS(=O)(=O)c1cccc2c(Cl)cccc12 ?
PRC2 inh: -11

Results for CC1(C)CC[C@]2(C(=O)O)CC[C@]3(C)C(=CCC4[C@@]5(C)CC[C@H](O[C@@H]6OC[C@H](O)[C@H](O)[C@H]6O)[C@@](C)(CO)C5CC[C@]43C)C2C1 (some centres undefined) ?
PRC2 inh: -12

Results for CC(=O)c1cn(CC(=O)Nc2cccc(C(F)(F)F)c2)c2ccccc12 ?
PRC2 inh: 1

What do the screens show for `OC[C@H]1O[C@@H](OC(CCCCc2ccc(O)cc2)CCc2ccc(O)cc2)[C@H](O)[C@@H](O)[C@@H]1O` (some centres undefined)?
PRC2 inh: 73*

Results for COc1cccc(C(=O)c2oc3ccccc3c2NC(=O)CCc2ccccc2)c1 ?
PRC2 inh: 18

How did COc1ccccc1-c1nnc(SCC(=O)Nc2ccccc2-c2ccccc2)n1C do in these assays?
PRC2 inh: -2

What do the screens show for `COc1cc(C2c3c(cc(OC)c(O)c3OC)CC(CO)C2COC2OC(CO)C(O)C(O)C2O)cc(OC)c1O` (centres undefined)?
PRC2 inh: 101*

What do the screens show for `CCOC(=O)c1c(NC(=O)Cn2cnc3ccccc3c2=O)sc2c1CCCC2`?
PRC2 inh: 9

What do the screens show for `c1ccc(CNc2nc3ccccc3n2CCN2CCCCC2)nc1`?
PRC2 inh: 5

Results for O=c1c2ccccc2[nH]c(=S)n1CCCN1CCN(Cc2ccccc2)CC1 ?
PRC2 inh: 2

What do the screens show for `O=C(NO)c1ccc(C(=O)N/N=C/c2ccc(O)c(O)c2O)cc1`?
PRC2 inh: 89*

How did COC(=O)CSc1nnc2c3c4c(sc3nc(-c3ccccc3Cl)n12)CCCC4 do in these assays?
PRC2 inh: -13

Results for Cc1ccc(C(=O)O)cc1S(=O)(=O)N(C)CCO ?
PRC2 inh: -7
